The results in this text go back to PubChem BioAssay AID493201 (National Center for Advancing Translational Sciences (NCATS), 2011).

Records with an inconclusive call do not appear. A call without a number means that no potency is given here. The source made the active and inactive calls. Calls follow the shape of the dose curve; as a rule, active = well fitted activation curve with a large enough effect; inconclusive = small, poorly fitted or top-dose-only effect; inactive = no such curve, though single readings can be large or run the other way.
Potency is read from the fitted curve at half-maximal effect.

A short description of the test: qHTS Assay for Identifying a Potential Treatment of Ataxia-Telangiectasia: Secondary assay (no NCS) hit validation.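 Also: phosphorylated KAP1 signal as a proxy for ATM-like kinase activity.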 Particulars: A-T patient fibroblasts, AlphaLISA, no DNA damage added, 90 min; series mostly up to 76.9 µM. The gist of the method: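 Without NCS-induced DNA breaks, ATM-like activity scored as phospho-KAP1 AlphaLISA signal (pKAP1/total KAP1 bead pair) in ATM-null F2112 fibroblasts; compound series up to 76.7 uM final, 37C incubation, lysates read on AlphaScreen protocol.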
A general note: Quantitative high-throughput screening tests each substance at several concentrations.
For the compound `O=C1NC(NS(=O)(=O)c2ccc(Cl)cc2)(C(F)(F)F)C(=O)N1CCc1ccccc1` (centres undefined), the Potency result is “inactive”.
The value for `CCOC(=O)N1CCC(NC(=O)C2CCN(S(=O)(=O)c3cccc4cccnc34)CC2)CC1` was “inactive”.
In the case of `COc1ccc(N2CCN(C(=O)c3cc4cc(Cl)ccc4[nH]3)CC2)cc1` it was “inactive”; in that of `COc1cc(CCC(C)NCc2ccccc2)ccc1O` (centres undefined), “inactive”.
Consider `O=C(NC(=O)c1c(F)cccc1F)Nc1ccccc1SC(F)F`, for which the Potency entry is “inactive”.
Consider `CCOc1ccc(NC2=NCC(=O)N2Cc2cccs2)cc1`, for which the Potency result is “inactive”.
`N#CCN1C(=O)C(=O)N(Cc2cccc(Cl)c2)C1=O`: the Potency entry is “inactive”.
The value for `O=C(O)c1ccc(-c2nc3ccccc3s2)o1` was “inactive”; that for `COc1ccc(-c2nn(C)c(=O)[nH]2)cc1` was “inactive”; that for `CCn1c(=NC(=O)CN2C(=O)CCC2=O)sc2c(OC)ccc(OC)c21` was 0.923 µM (active).
The value for `CCN(CC)c1ccc2c(Cl)c(Br)c(=O)oc2c1` was “inactive”; that for `Cc1nn(C)c(Cl)c1CN1CCN(C2CCCC2)C(CCO)C1` (centres undefined) was “inactive”; that for `CCN(c1ccccc1)S(=O)(=O)c1ccc(Cl)c(C(=O)N(CC2CCCO2)C2CCS(=O)(=O)C2)c1` (centres undefined) was 14.6 µM (active).
In the case of `NC(=O)c1cc2ccccc2o/c1=N/NC(=O)c1cccc(F)c1` it was “inactive”.
